Laboratory results published in PubChem BioAssay AID1159606 (Sanford-Burnham Center for Chemical Genomics, 2016).
The campaign covered roughly 360,000 compounds. About 7,300 (2%) were called active. The entries come from a sample that favours actives as a whole. Values without a mark were called inactive. Rule as the data show it: active = inhibition above about 50%; inactive = the rest.

Assay: blockers of TWEAK-induced Fn14 reporter activity – luciferase reporter cells, uHTS, primary screen (AID 1159606)
Details: TWEAK-stimulated Fn14 reporter cells, luciferase luminescence, 8 h; at 10 µM; stronger effect = higher value
`CCCCCN(C(=O)CCC(=O)OCCOc1ccc(OC)cc1)c1c(N)n(CCCC)c(=O)[nH]c1=O` gave an inhibition of -5.75%. With `CC(=O)NC(C(=O)NCC(N)=O)C(C)C` (configuration not stated) the inhibition was -1.22%. For `CCCCNC(=O)C[C@@H]1C[C@@]2(C(=O)OCC)CCC=C2N(Cc2cccc3ccccc23)C1=O`, the inhibition was 14.7%. For `N#Cc1cccc(NC(=O)COC(=O)c2ccccc2C(=O)c2ccc(Cl)c([N+](=O)[O-])c2)c1`, the inhibition was 99.5% (active). Compound `Nc1nc(-c2sc3nc4c(cc3c2N)CCCC4)nc(N2CCOCC2)n1` has an inhibition of -10.3%. In the case of `Cc1ccc(N2C(=O)CC(Nc3cccc4ccccc34)C2=O)cc1` (configuration not stated), the inhibition was 51.9% (active). `COc1ccc(NC(=O)c2ccccc2CC[N+](=O)[O-])cc1` gave an inhibition of 2.4%. For `O=C(/C=C/c1cn(-c2ccccc2)nc1-c1ccc2c(c1)OCCO2)NCCCN1CCOCC1`, the inhibition was -1.36%. Compound `COc1ccc(C2CC(c3cccc(OC)c3)=NN2c2ccc(S(N)(=O)=O)cc2)cc1` (configuration not stated) has an inhibition of -3.98%. In the case of `O=S(=O)([N-]c1nc2ccccc2nc1-[n+]1ccc(Cc2ccccc2)cc1)c1ccc(Br)s1`, the inhibition was 101% (active). Compound `COc1cc2[nH]c(=S)n(Cc3ccc(F)cc3)c(=O)c2cc1OC` has an inhibition of -27%. With `C[C@H]1COc2cc(N3CCSCC3)ccc2S(=O)(=O)N1` the inhibition was -13.1%. With `CN(c1ccc(OCC(=O)OCC(=O)Nc2cccc([N+](=O)[O-])c2)cc1)S(=O)(=O)c1ccc(F)cc1` the inhibition was -9.04%. For `CCOC(=O)/C(=N\Nc1cc(Cl)ccc1Cl)N1CCN(C)CC1`, the inhibition was -34.9%. Work on `CCCCCCCCN1C(=O)[C@H](CC(=O)NCC23CC4CC(CC(C4)C2)C3)C[C@@]2(C(=O)OC)CCCCC=C12` yielded an inhibition of 8.39%. With `CC(=O)Nc1ccc(NS(=O)(=O)c2ccc3c(c2)NC(=O)CC(=O)N3)cc1` the inhibition was 10.3%. In the case of `COC(=O)c1ccccc1SC1CC(=O)N(c2cccc(C)c2)C1=O` (configuration not stated), the inhibition was -5.63%. With `Cc1c(CCC(=O)O)c(=O)oc2cc(OCc3ccc(Br)cc3)ccc12` the inhibition was 6.88%. For `COc1ccc(-c2nn(C)c(=O)c3ccccc23)cc1NC(=O)COc1ccccc1`, the inhibition was 71.2% (active). In the case of `COc1ccc(OC)c(C(=O)NC2CCCc3c2cnn3-c2cc(C)cc(C)c2)c1` (configuration not stated), the inhibition was -50.2%. `CC(=O)c1ccc(OCC(=O)N(C)C2CCS(=O)(=O)C2)cc1` (configuration not stated) showed an inhibition of 0.02%. Compound `CCOC(=O)N1C(=O)C[C@](Sc2ccc(C)cc2)(C(=O)OC)[C@H]1c1ccccc1` has an inhibition of 14.7%. Compound `Cc1[nH]c2ccccc2c1C(=O)C(=O)NCc1nnnn1-c1cccc(F)c1` has an inhibition of 3.05%. In the case of `Cc1noc(C)c1S(=O)(=O)N(CC(=O)Nc1ccc2c(c1)OCCO2)c1ccc(C(C)C)cc1`, the inhibition was 35.5%. `Cc1ccc(CNC(=O)c2ccc3c(c2)S(=O)(=O)c2ccccc2C3=O)cc1` showed an inhibition of -18%. For `O=C(O)CCn1c(O)c(C=C2N=c3ccccc3=N2)sc1=S`, the inhibition was 90.8% (active). `COC(=O)c1[nH]c2ccc(Br)cc2c1NC(=O)Oc1ccccc1` showed an inhibition of 5.94%. For `Cc1ccc(-c2csc(NC3OC(=O)c4ccccc43)n2)cc1` (configuration not stated), the inhibition was 85.8% (active). In the case of `CCCc1nc(NCc2ccc3c(c2)OCO3)c2nnn(Cc3ccccc3Cl)c2n1`, the inhibition was -10.6%. Compound `COc1cc(/C=C(/NC(=O)c2ccc(Cl)cc2Cl)C(=O)O)cc(OC)c1OC` has an inhibition of 15.3%. Compound `C=CCN(CC=C)S(=O)(=O)c1ccc(C(=O)Nc2nc3c(s2)CCc2ccccc2-3)cc1` has an inhibition of -34.3%. `COc1cccc(CNc2nc(NCc3cccs3)nc3ccsc23)c1` gave an inhibition of -13.7%. In the case of `CCOC(=O)c1c(-c2ccccc2)oc2cc(Br)c(O)c(C=O)c12`, the inhibition was 97.5% (active). In the case of `O=C(NC(Nc1nc2ccc([N+](=O)[O-])cc2s1)(C(F)(F)F)C(F)(F)F)c1ccccc1`, the inhibition was 57.6% (active). In the case of `CC1CN(C(=O)CCC(=O)NCCCN2CCC(Cc3ccccc3)CC2)c2cc(Cl)ccc2O1` (configuration not stated), the inhibition was -12.8%. With `c1ccc(-c2cc3c(NCC4COc5ccccc5O4)ncnc3s2)cc1` (configuration not stated) the inhibition was 77.3% (active). With `CCCCOCCCNC(=O)C[C@@H]1C[C@@]2(C(=O)OC)CCCCC=C2N(CCC2=CCCCC2)C1=O` the inhibition was 11%. With `N#Cc1ccccc1CN1C(=O)S/C(=C/c2cccn2-c2cccc(C(=O)O)c2)C1=O` the inhibition was 0.32%. `O=C1NC[C@H](CCCCN2C[C@H](Cc3ccc(O)cc3)N(CCc3ccccc3)C(=O)C2=O)N(CCc2ccccc2)C1=O` gave an inhibition of 13.5%. In the case of `CCn1c(/C=C/c2ccc([N+](=O)[O-])o2)nc2ccccc2c1=O`, the inhibition was 63.4% (active). `Cc1ccc(NC(=O)Nc2ccc3oc(C)nc3c2)cc1` gave an inhibition of -4.94%. With `COc1ccccc1CN1CCNC(=O)C1CC(=O)N(C)CC1CCOCC1` (configuration not stated) the inhibition was 1.59%. Compound `COC(=O)[C@@]1(Cc2ccc(F)cc2)[C@H]2c3cc(C(=O)N(C)C)n(CCc4c[nH]c5ccc(OC)cc45)c3C[C@H]2CN1C(=O)c1ccccc1` has an inhibition of 34.5%. Compound `CCNc1nc(SCCOc2ccccc2)nc(N(C)C)n1` has an inhibition of -28.5%. With `Cc1cnc(NC(=O)c2ccccn2)s1` the inhibition was 55.5% (active). For `CC1(C)C2CC[C@]3(C)C(CC=C4[C@@H]5C[C@@](C)(CO)CC[C@]5(C(=O)O)CC[C@]43C)[C@@]2(C)CC[C@@H]1O` (some centres not stated), the inhibition was -12.1%. `COC(=O)c1ccc2nc(C3CCCCC3)c(Cc3cccc(F)c3)n2c1` showed an inhibition of -20.2%. For `CCCc1cc(C(=O)Nc2ccc(Cl)cn2)cs1`, the inhibition was 58.8% (active). In the case of `Cc1ccccc1OCC(=O)Nc1ccc(N2CCN(C(=O)C(C)C)CC2)c(Cl)c1`, the inhibition was 70.6% (active). Work on `CC(=O)N1CCSc2ccc(S(=O)(=O)N3CCC(C)CC3)cc21` yielded an inhibition of 10.4%. Work on `CCCCOC(=O)Nc1sc2nc(C)cc(C)c2c1-n1cccc1` yielded an inhibition of 0.84%. For `Cc1[nH]c(=O)c(C(=O)/C=C/c2ccccc2)c2c1CCCC2`, the inhibition was 83.9% (active). Compound `CNc1cncc(-c2ccc(NS(C)(=O)=O)cc2)n1` has an inhibition of 34.6%. With `CCC(=O)Nc1nnc(S(=O)(=O)N2CCCc3ccccc32)s1` the inhibition was -3.9%. Compound `COc1nc(N(C)C)nc(N2CC(=O)N(CCNS(=O)(=O)c3ccc(C)cc3)C2=N)n1` has an inhibition of -3.28%. Work on `COc1ccc(C(=O)OCC(=O)c2ccc(Cl)s2)c(OC)c1OC` yielded an inhibition of -38.7%. With `Cc1ccsc1C(=O)OCC(=O)c1cc(C)n(CC2CCCO2)c1C` (configuration not stated) the inhibition was 103% (active). With `CCOc1ncccc1C(=O)Nc1ccc2c(c1)OCCO2` the inhibition was 68.7% (active). `Cc1nn(-c2ccccc2)c(C)c1NC(=O)COC(=O)c1cc(Cl)ccc1O` gave an inhibition of 1.71%. With `Cc1ccsc1C(=O)OCC(=O)NCCc1ccccc1` the inhibition was -22.4%. With `Cc1cnc(NC(=O)Cn2cnc3c2c(=O)n(C)c(=O)n3C)s1` the inhibition was 6.18%. In the case of `CCCCc1c(-c2ccc(Cl)cc2)ncn1CCc1ccccc1OC`, the inhibition was 26.6%. `O=C(Nc1ccc(Cl)cc1)c1cc2nc(C3CC3)cc(C(F)(F)F)n2n1` showed an inhibition of -7.24%. With `Cc1ccc(-n2c(C)cc(C(=O)CN3C(=O)C(=O)N(C4CCCC4)C3=O)c2C)cc1` the inhibition was 40.7%. Compound `C[C@H](NC(=O)[C@@H]1CCCN1C(=O)[C@@H]1CCCN1C(=O)c1ccccc1)c1ccccc1` has an inhibition of -2.63%. `COc1ccccc1/C=C/C1=NC(=C\N(C)C)/C(=O)O1` gave an inhibition of -17.3%. `CCOC(=O)c1c(N=CN(C)C)c(C#N)c2n1CCCC2` showed an inhibition of -13.8%. `CNC(=O)c1sc(Nc2ccc(OCc3ccccc3)cc2)nc1C` showed an inhibition of 32.3%. For `OCCC1CN(Cc2cccc(O)c2)CCN1CCc1ccccc1` (configuration not stated), the inhibition was 15.9%. In the case of `CCC1CCc2c(sc(NC(C)=O)c2C#N)C1` (configuration not stated), the inhibition was -8.64%. With `CCOC(=O)CCP(=O)(O)C(O)(c1ccccc1)c1ccccc1` the inhibition was -6.25%. `COC[C@@H]1NS(=O)(=O)c2ccc(Br)cc2O[C@H]1c1ccccc1` gave an inhibition of 6.78%. Work on `COc1ccc(S(=O)(=O)N2C[C@H]3CON(C)[C@H]3C[C@H]2c2cccc(Br)c2)cc1` yielded an inhibition of -6.92%. Work on `CCOc1cc(/C=N/NC(=O)c2ccncc2)cc(Br)c1O` yielded an inhibition of -8.09%. With `Cc1ccc(Cl)cc1N1CCN(C(=O)c2cccc3c(=O)c(C)c(-c4ccccc4)oc23)CC1` the inhibition was 40.6%. Work on `COc1ccc(S(=O)(=O)N2CCOCC2)cc1NC(=O)CC1CC2CCC1C2` (configuration not stated) yielded an inhibition of 3.62%. In the case of `O=C(O)C(=Cc1ccc([N+](=O)[O-])cc1)CCc1ccccc1`, the inhibition was -10.9%. In the case of `Cc1csc(SCC(=O)Nc2ccc(C)c(S(=O)(=O)N(C)C)c2)n1`, the inhibition was -4.8%. Compound `CCc1nc2c(OCC(N)=O)cccn2c1N(C)C(=O)c1ccc(OC)cc1` has an inhibition of -0.65%. `CC(NC(=O)Nc1ccccc1)C(c1cccs1)N1CCN(c2ccccc2)CC1` (configuration not stated) gave an inhibition of 1.76%. `CC1CN(C(=O)c2cc(COc3c(F)cccc3F)on2)CCN1C` (configuration not stated) showed an inhibition of -6.71%. Work on `CC(CC(=O)O)C(=O)c1ccc(Cl)c([N+](=O)[O-])c1` (configuration not stated) yielded an inhibition of 0.14%. `Nc1nnnn1/N=C/c1cc([N+](=O)[O-])ccc1O` showed an inhibition of -1.63%. `O=C(CC1CCCCC1)NCc1ccc(F)cc1` showed an inhibition of 7.42%. In the case of `CSc1ccccc1NC(=O)Cc1ccc(Br)cc1`, the inhibition was 4.45%. With `CCOC(=O)Cc1ncccc1C(=O)Nc1ccc(OC(F)(F)F)cc1` the inhibition was -7.78%. For `COc1cc(C(O)c2nc(-c3cnn(C)c3)cs2)ccc1F` (configuration not stated), the inhibition was -2.28%.
